Laboratory results: PubChem BioAssay AID1458 (National Center for Advancing Translational Sciences (NCATS), 2008)
Several values for one entry are separate records, joined by “and”; a condition that tells them apart may be missing. Equal entries are not always repeated. Out of some 210,000 compounds screened, about 5,900 (2.8%) were called active. About 5% were inconclusive and are not listed. The sample as a whole holds a higher share of actives than the screen did. A number with no mark means an inactive call. The call rests on the fitted dose curve; in most records, active means well fitted activation curve with a large enough effect; inconclusive means small, poorly fitted or top-dose-only effect; inactive means no such curve, though single readings can be large or run the other way.

Experiment: qHTS Assay for Enhancers of SMN2 Splice Variant Expression; further: nearly all actives have a fitted effect of over 55% in size; on activity change, positive = activation: % of control where 0% means no effect
Details: HEK293 SMN2-luciferase splicing reporter, luminescence, 30-36 h; series mostly up to 46.1 µM; activity change, positive = activation: at the top concentration
Outline: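 HEK293 cells carry an SMN2 […]–luciferase reporter in which exon 7 inclusion puts luciferase in frame. Cells were plated 10-12 h before compound addition, then incubated 30-36 h at 37C. ONE-Glo luminescence was read; sodium butyrate at 4.5 mM final served as control.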
Potency means the concentration at half of the fitted maximal effect.

Structure (SMILES) | activity change, positive = activation | Potency
CC(C)CC(=O)N/C(N)=N/c1nc2ccccc2s1 |  | 11.2 µM (active)
COc1cccc(-c2nc3n(n2)C(c2ccccc2Cl)C(C(N)=O)=C(C)N3)c1 (stereo not given) |  | 15.8 µM (active)
O=C(NCc1ccco1)c1cccn2c(=O)c3c4c(sc3nc12)CCCC4 | -28.6% | 
COc1cccc(C(=O)Nc2ccc(N3CCCC3)cc2)c1 |  | 8.91 µM (active)
COc1c2c(cc3occ(-c4ccc5c(c4)OCO5)c(=O)c13)OC(C)(C)C=C2 |  | 6.31 µM (active)
Cc1ccc(-c2noc(CSc3nnc(-c4ccc(Cl)cc4)n3C)n2)cc1 | 7.16% | 
COc1ccccc1NC(=O)c1sc2nc(C)c(C(=O)Nc3ccc(Cl)cc3)c(-c3ccc(Br)cc3)c2c1N | 12.3% | 
COc1ccc(C=Nc2cccc3ncccc23)cc1 | 7.26% | 
Cc1cccc(NC(=O)CN(c2ccc(C(C)C)cc2)S(=O)(=O)c2c(C)nn(C)c2C)c1C | 3% | 
Cn1nc(-c2ccccc2)c(-c2nc(-c3ccc(Cl)cc3)no2)c1Cl | -29.9% | 
COc1ccccc1C(=O)CSc1cccc[n+]1[O-] | 4.69% | 
Cc1ccc(NC(=O)c2cccs2)cc1S(=O)(=O)N(C)C | 2.79% | 
Cc1ccc(-n2cc3ccc([N+](=O)[O-])cc3n2)cc1 |  | 1.26 µM (active)
Cc1cc(-c2n[nH]c(=S)n2/N=C/C(Br)=C/c2ccccc2)n[nH]1 | -19.9% | 
COc1cccc(OCCCN2CCCCCC2)c1 | -9.69% | 
O=C(CSc1cccc[n+]1[O-])c1ccc(Cl)cc1 | 8.29% | 
Cc1ccc(-c2nc3ccccc3[nH]2)cc1NC(=O)c1sc2ccccc2c1Cl | -58.7% | 
CCOc1ccccc1NC(=O)c1ccc2c(c1)CCN2S(=O)(=O)c1ccc(C)cc1 | 3.85% | 
Cc1sc2ncn(CC(=O)N3CCN(c4ccc(F)cc4)CC3)c(=O)c2c1S(=O)(=O)N1CCN(c2ncccn2)CC1 | 5.62% | 
COc1ccc(OCCCC(=O)NCCc2ccccc2)cc1 | -4.84% | 
CCCCN(C)CCNC(=O)C1CCCN(S(=O)(=O)c2cccc3nsnc23)C1 (stereo not given) | -0.0075% | 
Cc1ccc(C(=O)NNC(=O)c2cccs2)cc1 | 75.8% | 
COc1cc2nc(NCC(C)c3ccccc3)n3nc(-c4ccccc4)nc3c2cc1OC (stereo not given) | 23.7% | 
Cn1c(=O)n(Cc2ccco2)c(=N)c2c3c(sc21)CCCC3 | -0.885% | 
COc1ccccc1Nc1nc(N)nc(N)c1S(=O)(=O)c1ccccc1 | 10.2% | 
OC(c1nnc(-c2ccccc2)o1)c1cccs1 (stereo not given) | -2.46% | 
Cc1ccccc1NC(=O)c1cc2c([nH]c1=O)CC(C)(C)CC2=O | 14.6% | 

Structure (SMILES) | activity change, positive = activation | Potency
Nc1nnc(SCC(=O)Nc2ccc3nc(SCC(=O)Nc4ccccc4)sc3c2)s1 | -3.96% | 
CCCCS(=O)(=O)c1oc(-c2cccs2)nc1S(=O)(=O)c1ccccc1 | -103% | 
CC(C)(C)c1cnnn1-c1ccc([N+](=O)[O-])cc1 | 3.09% | 
Cc1ccc(NC(=O)CN2C(=O)C(c3ccc(F)cc3)=NC23CCCCCC3)c(C)c1 | 22.3% | 
C=CCN(c1ccc(C(=O)Nc2cc(C)cc(C)c2)cc1)S(C)(=O)=O | -19.8% | 
COc1ccc(N2CCN(C(=O)CSc3ncnc4c3cnn4-c3ccc(OC)cc3)CC2)cc1 | -25.5% | 
Cc1ccc2nc(-c3ccc(O)cc3)c(Nc3ccc4c(c3)OCO4)n2c1 | -7.48% | 
COc1cccc(OC)c1C(=O)Nc1nnc(C(C)C)s1 | -3.99% | 
Cc1ccc(-n2c(SCC(=O)Nc3cccc(F)c3)nc3c(oc4ccccc43)c2=O)cc1C | -7.05% | 
CO[C@@]12[C@@H](COC(N)=O)C3=C(C(=O)C(C)=C(N)C3=O)N1C[C@@H]1N[C@@H]12 | -77.1% | 
Cc1ccc(-n2c(C)cc(C(=O)CN3C(=O)C(=O)N(C4CCCC4)C3=O)c2C)cc1 | -21.9% | 
Cc1ccc(-n2ncc3c(Nc4cccc(C(=O)O)c4)ncnc32)cc1 |  | 14.1 µM (active) and 11.2 µM (active)
CCOC(=O)c1cc(NC(=O)c2cccnc2)cc(C(=O)OCC)c1 | 12.2% | 
COc1ccc2nc(Nc3nc(-c4cc5ccccc5oc4=O)cs3)sc2c1 | 4.66% | 
C/C(=N\Nc1ncc(Cl)cc1Cl)c1cccs1 |  | 11.2 µM (active)
CCOCCCNC(=O)c1c(NC(=O)Cc2coc3c(C)c(C)ccc23)sc2c1CCC2 | 1.11% | 
CCN(CC)C(=O)c1sc2nc(-c3ccccc3)ccc2c1N |  | 7.94 µM (active)
COc1ccc(-c2noc(-c3cccc(OC)c3OC)n2)cc1OC |  | 12.6 µM (active)
COc1ccc2nc(Nc3nc4ccc(NC(C)=O)cc4s3)sc2c1 | -6.86% | 
O=C(NCc1ccc2c(c1)OCO2)c1ccc(Cl)s1 | 5.84% | 
CC(C)=CCN1CCC2(CCc3ccccc32)CC1 | -7.89% | 
CS(=O)(=O)c1sc2nc(-c3ccccc3)cc(-c3ccccc3)c2c1N | 2.34% | 
CCOc1cc(C)c(Cl)cc1S(=O)(=O)n1nnc2ccccc21 |  | 17.8 µM (active)
COc1ccccc1CNC(=O)c1ccc(SC)cc1OC | 2.66% | 
COc1ccc(NC(=O)C2CCCN(S(=O)(=O)c3c(C)[nH]c(=O)[nH]c3=O)C2)c(OC)c1 (stereo not given) | 7.41% | 
COc1c(C)c2c(c(O)c1C/C=C(\C)CCC(=O)O)C(=O)OC2 |  | 501 nM (active) and 631 nM (active) and 398 nM (active)
COc1ccc(C(=O)Nc2cccnc2)cc1C(=O)Nc1cccnc1 | -8.52% | 

Structure (SMILES) | activity change, positive = activation | Potency
Cc1ccc(-c2cc(-c3coc4ccccc4c3=O)c3c(n2)-c2cc(Cl)ccc2OC3)cc1 | -0.83% | 
O=C(NC1=NCCS1)[C@H](Cc1ccccc1)N1C(=O)c2ccccc2C1=O | -21.6% | 
Cc1ccc(NC(=O)Nc2ccccc2)c(Br)c1 |  | 12.6 µM (active)
Cc1ccc(NC(=O)CNCc2ccccn2)cc1S(=O)(=O)N(C)C | 16.5% | 
CCCN(CCC)C(=O)C(Cc1ccccc1)NS(=O)(=O)c1ccc2c(c1)c(=O)n(C)c(=O)n2C (stereo not given) | -1.75% | 
COc1ccc(C(=O)NC(=S)Nc2ccc(N3CCCC3)cc2)cc1OC | -14.4% | 
CC(=O)c1sc(N/N=C/c2ccc(C(C)C)cc2)nc1C |  | 17.8 µM (active)
CCNC(=O)CC1C(=O)N(c2ccc(F)cc2)C(=O)N1Cc1ccc(C)cc1 (stereo not given) | -20.3% | 
CCN(CC)c1cc(NC2CCCCC2)c2c3c(onc13)-c1ccccc1C2=O | -17.3% | 
Cc1cc(C)c2nc(NC(=O)C3CCCO3)sc2c1 (stereo not given) |  | 12.6 µM (active)
Cn1nc(-c2ccccc2)c(-c2ccccc2)c(C(=O)Nc2ccc(S(N)(=O)=O)cc2)c1=O | 8.83% | 
COc1ccc(C(=O)Nc2nonc2-c2ccc(OC)c(OC)c2)cc1Cl | -19% | 
N/C(=N\OC(=O)c1cc(-c2ccccc2)nc2ccccc12)c1ccncc1 | -9.96% | 
CCOc1ccc(C(=O)/C=C/c2cn(CC(O)CN3CCCCCC3)c3ccccc23)cc1 (stereo not given) | -12.8% | 
CCOc1ccc(N(Cc2ccccc2)C(=O)c2nc(S(C)(=O)=O)ncc2Cl)cc1 | -86.3% | 
COc1ccc(Br)cc1C(=O)NC(=S)Nc1cc(-c2nc3ccccc3[nH]2)ccc1C | -3.02% [at 1.84 µM] | 
CC(C)(C)OC(=O)N/N=C/c1ccc(C(=O)O)cc1 | 10.1% | 
S=C(Nc1ccc(Br)cc1Cl)NC1CCN(Cc2ccccc2)CC1 | -68.5% | 
Cc1cccc(N2CCN(C3=C(c4ccccc4)C(=O)c4ccccc43)CC2)c1C | 1.91% | 
CCNS(=O)(=O)c1ccc(NC(=O)CSc2nc(-c3ccco3)cc(C(F)(F)F)n2)cc1 | -10.1% | 
Cc1cc(O)cc(O)c1C(=O)Cc1cnn(-c2ccccc2)c1 | -16.1% | 
O=C(Cn1nc(C(F)(F)F)c2c1CCCC2)Nc1ccc(Cl)cc1 | -4.3% | 
Cc1occc1C(=O)Nc1nnc(-c2ccncc2)s1 | 33.1% | 
O=C(Oc1cccc(NC2=NS(=O)(=O)c3ccccc32)c1)c1ccncc1 | -1.12% | 
COc1ccc(OC)c(Nc2nc(-c3ccc(O)c(O)c3)cs2)c1 |  | 17.8 µM (active)
Cc1ccc(Cl)cc1NC(=O)C(C)n1nnc2sc(-c3ccccc3)cc2c1=O (stereo not given) | 1.18% | 
COc1ccc(-c2cn3ccsc3n2)cc1 |  | 15.8 µM (active)

Structure (SMILES) | activity change, positive = activation | Potency
CCC(=O)Nc1sc(C(=O)Nc2ccccc2)c(C)c1C(=O)OC |  | 3.55 µM (active)
NC(=O)c1ccccc1NC(=O)c1ccccc1F | 10.5% | 
CC(=O)OC(C(=O)NC1CCCCC1)c1ccccc1 (stereo not given) | 8.55% | 
Cn1c(=O)n(C)c2cc(C(=O)Nc3ccc4c(c3)OCO4)ccc21 |  | 11.2 µM (active)
CC(C)c1ccc2oc(-c3cc(NC(=O)c4cccs4)ccc3Cl)nc2c1 | -26.1% | 
COc1ccc(Cc2nc(-c3ccccn3)no2)cc1OC | 21.9% | 
COc1ccc(C(F)(F)F)cc1NC(=O)c1sc2nc(-c3cccs3)ccc2c1N | 11% | 
COc1ccc(C2=NC3(CCCCC3)N(CC(=O)Nc3ccc(C(C)C)cc3)C2=O)cc1 | 2.69% | 
Fc1ccc2nc(Nc3nc4c(s3)CCCC4)sc2c1 |  | 14.1 µM (active)
COc1ccc(Cl)cc1NC(=O)CSc1nc(-c2cccs2)cc(C(F)(F)F)n1 | -0.0208% | 
O=C(Nc1nc2ccc(F)cc2s1)c1nc(SCc2ccccc2F)ncc1Cl | 3.21% | 
CC(NC(=O)c1cc(-c2ccccc2)on1)c1ccccc1 (stereo not given) | -1.13% | 
CSc1nc2ccc(NC(=O)c3c(F)cccc3F)cc2s1 |  | 12.6 µM (active)
O=C(CSc1nnc2ccccn12)c1ccccc1 |  | 12.6 µM (active)
Cc1sc(C2C(C#N)=C(N)N(c3cccc(Cl)c3)C3=C2C(=O)CCC3)cc1CN1CCOCC1 (stereo not given) | 8.27% | 
CCOC(=O)c1c(NC(C)=O)c2c3c(sc2n1Cc1c(C)cc(C)cc1C)CCCC3 | -5.97% | 
Cc1occc1C(=O)N1CCCc2ccccc21 | 23.4% | 
COc1ccc(-c2c(C)nn3c(N4CCC(C(=O)NCCC(C)C)CC4)cc(C)nc23)cc1OC | -0.433% | 
COc1ccc(C(=O)Nc2sc(C)c(C)c2CN2CCOCC2)cc1 |  | 12.6 µM (active)
Cc1oc2ccc(O)c(CN3CCCCC3)c2c1C(=O)Nc1cccc(C(F)(F)F)c1 | -3.24% | 
CCN(CC)c1ccc(C2C(C(N)=O)=C(C)Nc3nc(SCc4ccccc4)nn32)cc1 (stereo not given) | 7.44% | 
CC(C)Cn1c(-c2ccc(S(=O)(=O)N3CCOCC3)cc2)csc1=Nc1cc(Cl)ccc1Cl | 0.999% | 
COc1ccc(N2CCN(C(=O)c3cn(C)c4ccc(S(=O)(=O)N5CCOCC5)cc4c3=O)CC2)cc1 | -4.72% | 
CCCCCn1c(CCCNC(=O)c2ccccc2OC)nc2ccccc21 | -46.9% | 
